Source: PubChem (several laboratories)
L929 necroptosis: blocks zVAD induced death of L929 cells; L929 zVAD necroptosis rescue, ATP luminescence, 24 h; with zVAD 60 µM; viability rescue, % at 10 µM; actives 0.38% (n = 220,000);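 active means activation, scaled between plate controls, above about 75%, limit read from the data; inactive means activation under that limit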;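 further: 0% = zVAD with DMSO and 100% = DMSO alone without zVAD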
Mcl1 Bid PPI: disrupts binding of human Mcl-1 to Bid peptide; inhibition, % at 21.7 µM; Q07820; AID 1021; TR-FRET Mcl-1/Bid-Dy647 peptide binding, 1536-well; actives 0.97% (n = 220,000);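 active means compounds that cut the binding signal by more than half at the single screening dose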;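 further: His-tagged Mcl-1 with europium anti-His antibody binding Bid BH3 peptide; 0% = Mcl-1 plus peptide wells and 100% = peptide-only wells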
Target sequence (Q07820 whole entry, looked up): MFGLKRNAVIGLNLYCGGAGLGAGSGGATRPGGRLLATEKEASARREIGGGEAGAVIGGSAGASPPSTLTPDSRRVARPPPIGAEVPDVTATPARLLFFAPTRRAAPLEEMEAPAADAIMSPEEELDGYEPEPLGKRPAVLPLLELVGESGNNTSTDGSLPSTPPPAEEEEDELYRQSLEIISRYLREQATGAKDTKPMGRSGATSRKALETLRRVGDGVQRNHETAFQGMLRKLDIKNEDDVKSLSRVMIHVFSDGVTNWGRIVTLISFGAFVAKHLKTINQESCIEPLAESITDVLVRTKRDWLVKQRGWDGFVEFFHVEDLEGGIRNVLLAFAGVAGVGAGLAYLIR
TNF death inh: blocks TNF-alpha induced death of Jurkat FADD-/- cells | actives 0.068% (n = 220,000) | AID 463075 | activation (protection from cell death), % at 10 µM | Jurkat FADD-/- TNF necroptosis rescue, ATP luminescence, 24 h; 0 = TNF only, 100 = no-TNF cells;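 active means activation, meaning protection from cell death, of at least 50% relative to plate controls; inactive means activation below 50%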;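 further: necroptosis triggered by 40 ng/mL TNF-alpha added together with compound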
Mcl1-Noxa inh: Mcl-1/Noxa interaction inhibition. actives 1.5% (n = 220,000). inhibition, % at 21.7 µM. TR-FRET Mcl-1/Noxa peptide binding, 2 h. AID 1022. Q07820;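 active means compounds that cut the protein-peptide binding signal by more than 50% relative to plate controls in a single-dose test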;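 further: His-tagged Mcl-1 with rhodamine Noxa BH3 peptide and terbium anti-His antibody; 0% = Mcl-1 plus Noxa peptide wells and 100% = peptide-only wells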
MCL1-BIM inh: MCL1-BIM-BH3 interaction inhibition (human). GST-MCL1 / FITC-Bim-BH3 fluorescence polarization. inhibition, % at 10.9 µM. actives 0.68% (n = 320,000);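 active means inhibition above the mean inhibition of all tested compounds plus 3 SD, set per campaign, cut at about 40% in these data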;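 further: 0% = DMSO wells and 100% = unlabeled Bim-BH3 peptide control; higher means more loss of mP so more displacement of Bim peptide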
Bim-Mcl-1: human Bim-Mcl-1 interaction inhibition. Q07820. Bead-based flow cytometry, Bim peptide-Mcl-1 binding. inhibition, % at 10 µM. actives 0.1% (n = 190,000). AID 1009; in the data active means inhibition above about 40%;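 further: 0% = no compound tracer wells and 100% = peptide blocker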
Numbers without * were called inactive. Shown are actives, neighbours in structure and some others; about 2.4% of the full set was active somewhere.

Results for CC1CCN(C(c2ccc(N(C)C)cc2)c2nnnn2Cc2ccc(F)cc2)CC1 (stereo not drawn) ?
L929 necroptosis: 0; Mcl1 Bid PPI: -49; TNF death inh: -3; Mcl1-Noxa inh: 18; MCL1-BIM inh: 1; Bim-Mcl-1: -1

Results for Oc1ccccc1Nc1nc(NCc2ccccc2)c2ccccc2n1 ?
L929 necroptosis: 2; Mcl1 Bid PPI: -20; TNF death inh: -2; Mcl1-Noxa inh: 59*; MCL1-BIM inh: 9; Bim-Mcl-1: -4

What do the screens show for `Cc1ccc2nc(=O)c(NNc3ccccc3)cnc2c1`?
Mcl1 Bid PPI: -18; TNF death inh: 0; Mcl1-Noxa inh: 6; MCL1-BIM inh: 0; Bim-Mcl-1: -3

How did CC(C)CCC(CCN1CCCC1)c1ccc2c(c1)OCO2 (stereo not drawn) do in these assays?
L929 necroptosis: -1; Mcl1 Bid PPI: 6; TNF death inh: -2; Mcl1-Noxa inh: 75*; MCL1-BIM inh: 1

What do the screens show for `COc1ccc(-c2ccc(-c3noc(-c4ccccc4F)n3)c(OC)n2)cc1`?
L929 necroptosis: 0; Mcl1 Bid PPI: 56*; TNF death inh: 0; Bim-Mcl-1: 2

What do the screens show for `Clc1ccc(/C=N/c2c(-c3ccco3)nc3ccccn23)cc1`?
L929 necroptosis: -2; Mcl1 Bid PPI: -44; TNF death inh: -5; Mcl1-Noxa inh: 50; MCL1-BIM inh: 47*; Bim-Mcl-1: 3

Results for COc1ccc(NS(=O)(=O)c2ccc(N3CCOCC3)c(NC(=O)c3ccc(F)cc3)c2)cc1 ?
L929 necroptosis: 0; Mcl1 Bid PPI: 11; TNF death inh: 2; Mcl1-Noxa inh: 21; MCL1-BIM inh: 7; Bim-Mcl-1: -2

Results for NS(=O)(=O)c1ccc(CNC(=O)c2cc(-c3ccccn3)nc3ccc(Cl)cc23)cc1 ?
L929 necroptosis: 0; Mcl1 Bid PPI: -63; TNF death inh: -1; Mcl1-Noxa inh: 54*; MCL1-BIM inh: 44*; Bim-Mcl-1: 1

Results for Cc1[nH]n(-c2ccccc2)c(=O)c1/C=N/N(c1ccccc1)c1ccccc1 ?
L929 necroptosis: 3; Mcl1 Bid PPI: -70; TNF death inh: 0; Mcl1-Noxa inh: -51; MCL1-BIM inh: 4; Bim-Mcl-1: -2

What do the screens show for `Cc1cc(NC(=O)/C=C/c2ccccc2Cl)n(-c2nc3ccccc3[nH]2)n1`?
L929 necroptosis: 0; Mcl1 Bid PPI: 66*; TNF death inh: 2; Mcl1-Noxa inh: -19; MCL1-BIM inh: 1; Bim-Mcl-1: 0

Results for Cc1ccc(C(=O)Nc2nc(-c3ccccn3)cs2)o1 ?
L929 necroptosis: -1; Mcl1 Bid PPI: -90; TNF death inh: -4; Mcl1-Noxa inh: -3; MCL1-BIM inh: 16

Results for O=C(c1ccco1)N1CCN(C(c2ccccc2)c2nnnn2Cc2cccs2)CC1 (stereo not drawn) ?
L929 necroptosis: -1; Mcl1 Bid PPI: -22; TNF death inh: -3; Mcl1-Noxa inh: 5; MCL1-BIM inh: 8; Bim-Mcl-1: 0

What do the screens show for `CC(=O)Nc1ccc(C(O)(C(F)(F)F)C(F)(F)F)cc1`?
L929 necroptosis: 6; Mcl1 Bid PPI: -8; TNF death inh: 0; Mcl1-Noxa inh: -18; MCL1-BIM inh: -1; Bim-Mcl-1: -5

What do the screens show for `O=C(Oc1ccc(-c2cnc3ccccc3n2)cc1)c1cc([N+](=O)[O-])ccc1Cl`?
L929 necroptosis: 73; Mcl1 Bid PPI: 32; TNF death inh: -1; Mcl1-Noxa inh: -2; MCL1-BIM inh: 11; Bim-Mcl-1: -2

What do the screens show for `Cc1ccc(CNC(=O)c2cc3c(=O)n4ccccc4nc3n(Cc3ccco3)c2=N)cc1`?
MCL1-BIM inh: -3

Results for O=C(O)/C=C/c1ccc(O)c(O)c1 ?
L929 necroptosis: 4; Mcl1 Bid PPI: -25; TNF death inh: 1; Mcl1-Noxa inh: 60*; MCL1-BIM inh: -2; Bim-Mcl-1: 0

What do the screens show for `Cc1ccc(CNS(=O)(=O)c2ccc(F)c(F)c2)n1C`?
MCL1-BIM inh: 14

What do the screens show for `Cc1ccccc1Nc1nc(-c2sc(NC(=O)c3cccc(Cl)c3)nc2C)cs1`?
L929 necroptosis: 0; Mcl1 Bid PPI: -25; TNF death inh: 2; Mcl1-Noxa inh: 37; MCL1-BIM inh: -2; Bim-Mcl-1: 0

How did CCOC(=O)c1c(CSC(=N)N)n(-c2ccc(Br)cc2)c2cc(Br)c(OC(C)=O)cc12 do in these assays?
Mcl1 Bid PPI: 0; TNF death inh: -30; Mcl1-Noxa inh: 65*; Bim-Mcl-1: 7

Results for O=C(O)CN1C(=O)C2C3C=CC(C3)C2C1=O (stereo not drawn) ?
L929 necroptosis: 2; Mcl1 Bid PPI: -5; TNF death inh: 1; Mcl1-Noxa inh: 13; MCL1-BIM inh: -6; Bim-Mcl-1: 0

Results for COc1ccc(C(=O)NCCCNC(=O)c2cnccn2)cc1Br ?
MCL1-BIM inh: 2

What do the screens show for `CN(C)CCOc1ccccc1C(C)(C)C`?
L929 necroptosis: 0; Mcl1 Bid PPI: 63*; TNF death inh: 1; Mcl1-Noxa inh: 33; MCL1-BIM inh: 4; Bim-Mcl-1: -7

How did Cc1cc(C(=O)COC(=O)Cc2ccc(Br)cc2)c(C)n1C do in these assays?
MCL1-BIM inh: 3

How did CCN(CC)CC(=O)Nc1ccc2c(c1)Nc1ccccc1CC2 do in these assays?
L929 necroptosis: 84*; Mcl1 Bid PPI: -10; TNF death inh: -2; Mcl1-Noxa inh: 21; MCL1-BIM inh: 9; Bim-Mcl-1: 0

Results for Cc1cnc(C(=O)Oc2ccc(-c3ccccc3)cc2)cn1 ?
MCL1-BIM inh: -2

Results for COc1ccc(-c2csc3nc(-c4cccnc4)nc(Cl)c23)cc1OC ?
L929 necroptosis: 1; Mcl1 Bid PPI: 8; TNF death inh: -5; Mcl1-Noxa inh: 58*; MCL1-BIM inh: 12; Bim-Mcl-1: 3

How did COc1ccc(-c2cc(C(F)(F)F)nc(N3CCOCC3)n2)cc1OC do in these assays?
L929 necroptosis: 7; Mcl1 Bid PPI: 91*; TNF death inh: -1; Mcl1-Noxa inh: 14; MCL1-BIM inh: -1; Bim-Mcl-1: 6

How did CCSc1ccccc1C(=O)NCc1ccc(S(N)(=O)=O)cc1 do in these assays?
L929 necroptosis: -1; Mcl1 Bid PPI: -5; TNF death inh: -2; Mcl1-Noxa inh: 53*; MCL1-BIM inh: 12; Bim-Mcl-1: -3

What do the screens show for `O=C(c1ccco1)N1CCN(C(c2ccc(Cl)cc2)c2nnnn2CC2CCCO2)CC1` (stereo not drawn)?
L929 necroptosis: 0; Mcl1 Bid PPI: 55*; TNF death inh: -1; Mcl1-Noxa inh: 15; MCL1-BIM inh: 7; Bim-Mcl-1: -6

How did Cc1ccc(-c2nc(N3CCOCC3)sc2C(=O)N2CCCCC2)cc1 do in these assays?
L929 necroptosis: 1; Mcl1 Bid PPI: 98*; TNF death inh: 1; Mcl1-Noxa inh: 13; MCL1-BIM inh: 5; Bim-Mcl-1: -3

What do the screens show for `COc1ccc(OC)c(Nc2nc(-c3sc(NC(=O)c4ccccc4)nc3C)cs2)c1`?
L929 necroptosis: 1; Mcl1 Bid PPI: -18; TNF death inh: -10; Mcl1-Noxa inh: 29; MCL1-BIM inh: -18; Bim-Mcl-1: -1
